# The full list was thinned out, with hits kept by preference.
# LmPK inh: inhibitors of Leishmania mexicana pyruvate kinase. AID 1721. hit rate 0.37% among 290,000. Q27686. Potency, µM (titrated, usually from 57.5 µM), for the others: top-dose activity change, negative = inhibition, usual class: inhibitors. purified LmPK, Kinase-Glo ATP luminescence, 1 h; note: potency is the fitted concentration of half-maximal effect; % is set by controls: 0 for no effect and ±100 for the full control effect
# Target sequence (Q27686 whole entry, looked up): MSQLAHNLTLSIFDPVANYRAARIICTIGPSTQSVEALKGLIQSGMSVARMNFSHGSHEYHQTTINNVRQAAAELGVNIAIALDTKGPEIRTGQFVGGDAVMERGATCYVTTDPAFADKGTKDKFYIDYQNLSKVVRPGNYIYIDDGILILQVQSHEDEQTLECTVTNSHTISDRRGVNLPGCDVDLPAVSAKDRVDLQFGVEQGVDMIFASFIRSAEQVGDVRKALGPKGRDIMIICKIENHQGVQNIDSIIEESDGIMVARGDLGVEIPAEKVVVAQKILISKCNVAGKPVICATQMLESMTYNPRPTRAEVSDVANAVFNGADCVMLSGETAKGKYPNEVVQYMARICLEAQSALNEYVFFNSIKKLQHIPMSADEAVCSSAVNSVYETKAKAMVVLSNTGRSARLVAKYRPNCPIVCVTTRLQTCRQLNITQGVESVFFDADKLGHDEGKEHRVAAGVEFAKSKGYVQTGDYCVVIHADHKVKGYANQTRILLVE
#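 Pyruvate kinase activity monitored as ATP production (luciferase luminescence). Conditions: 0.1 nM enzyme, 0.5 mM PEP, 0.1 mM ADP, 1 h, RT; normalized against uninhibited and no-enzyme wells.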
# Shiga inhibitor: blocks Shiga toxin action in Vero cells. Vero cells, Shiga toxin protein synthesis inhibition reporter. inhibition, % at 38.7 µM. hit rate 9.2% among 290,000; in the data active = inhibition mostly above about 28%, no sharp cut-off; inactive = mostly below about 43%; note: 0% is about no effect
# Tb PYK inh: T. brucei pyruvate kinase inhibition; hit rate 0.12% among 410,000; TbPYK enzyme, Kinase-Glo Plus ATP luminescence, 45 min; Potency, µM (top dose mostly 76.8 µM), for the others: top-dose activity, negative = inhibition, usual class: inhibitors; note: potency is the fitted concentration of half-maximal effect; % is set by controls: 0 for no effect and ±100 for the full control effect; nearly all actives have a fitted effect of over 50% in size
#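 Readout: single end-point luminescence (Kinase-Glo Plus, 10 min). Reaction conditions were TbPYK/substrate plus 130 uM ADP, 45 min at RT, pH 7.2 TEA buffer. No-enzyme wells served as controls, and data were normalized before concentration-response fitting.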
# RE007 growth inh: less growth of the S. pombe RE007 Vpr strain; S. pombe RE007 Vpr strain, BacTiter-Glo ATP luminescence, 24 h; Potency, µM (doses to about 92.2 µM), without a hit: at the top dose activity change, negative = less growth, actives largely listed as inhibitors; hit rate 0.21% among 360,000; active = well fitted falling curve with a large enough effect; inconclusive = small, poorly fitted or top-dose-only effect; inactive = no such curve, though single readings can be large or run the other way; note: potency is the fitted concentration of half-maximal effect; % is set by controls: 0 for no effect and ±100 for the full control effect; nearly all actives have a fitted effect of over 50% in size
#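 Fission yeast strain RE007, carrying one chromosomally integrated HIV-1 vpr copy, was seeded at OD 0.01 in PMG+AL medium with 23 nL pinned compound. After 24 h at 30 °C and 99% humidity, viability was read by BacTiter-Glo luminescence.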
# Cycloheximide cs: affects cycloheximide protein synthesis inhibition readout, counter-screen; cell reporter, cycloheximide protein synthesis inhibition counterscreen; max response, %; hit rate 12% among 300,000; AID 2314; in the data active = max response mostly above about 13%, no sharp cut-off; inactive = mostly below about 14%; note: read at 38.3 µM for the half of the compounds with a filed dose; 0% is about no effect
# Giardia FBPA inh: blocks Giardia fructose-bisphosphate aldolase activity; A8B2U2; purified Giardia FBPA; Potency, µM (top dose mostly 59.6 µM), without a hit: at the highest dose activity, negative = inhibition, hits mostly inhibitors; hit rate 0.71% among 290,000; AID 2451; note: potency is the fitted concentration of half-maximal effect; % is set by controls: 0 for no effect and ±100 for the full control effect; nearly all actives have a fitted effect of over 55% in size
#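 40 nM FBPA preincubated 10 min at RT with compound (up to 57.5 uM final), then substrate plus GAPDH/TPI/NAD/arsenate coupling and diaphorase/resazurin added. Fluorescence read after 20 min at RT, 525/598 nm.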
# The depositor's hits bear a star; u = inconclusive; x = no result shown. Unless noted, calls come from the whole dose curve; as a rule, active = well fitted curve in the direction sought with a large enough effect; inconclusive = small, poorly fitted or top-dose-only effect, or another doubt; inactive = no such curve, though single readings can be large; an effect the other way counts as inactive or inconclusive.
SMILES,LmPK inh,Shiga inhibitor,Tb PYK inh,RE007 growth inh,Cycloheximide cs,Giardia FBPA inh
COc1cc(/C=N/O)ccc1OCc1ccc(C(=O)O)cc1,u,21.3,4.1%,-4.7%,54.5*,11.9%
Cc1ccc(C2CC(c3cccs3)=NN2C(=O)CCl)cc1 (stereo not drawn),0.4%,42.7*,-7.0%,14.2%,42.7*,10.0%
Cn1c2ccccc2c2cnn(CC(=O)O)c(=O)c21,1.5%,28.3,-2.3%,9.6%,-2.6,4.9%
CC1=C(C(=O)Nc2ccccn2)C(c2ccc(F)cc2)n2ncnc2N1 (stereo not drawn),-0.3%,41.9,0.4%,-13.9%,14.7*,7.7%
Cc1nc(C)c(Cc2ccccc2Cl)c(=O)[nH]1,1.4%,0.3,-4.6%,-5.9%,-2.1,-0.2%
CN(C)C(=O)COc1ncnc2sc(-c3ccccc3)cc12,1.1%,72.3*,0.9%,3.8%,28.2*,3.5%
O=C(Nc1ccc(N2CCN(C(=O)c3ccco3)CC2)c(Cl)c1)c1cc2ccccc2o1,1.0%,52.0,1.3%,-19.8%,22.9*,u
O=c1c(-c2cc(F)cc(F)c2)nc2cncnc2n1Cc1ccccc1,x,x,x,x,x,1.7%
Cn1c(=O)n(C/C=C/c2ccccc2)c(=O)c2c1nc1n2CCN1c1ccc(F)cc1,x,x,6.0%,x,x,x
COc1ccc(SCCc2nnc(-c3ccccc3)o2)cc1,9.9%,18.0,1.0%,0.7%,9.6,-0.4%
Cc1ccccc1-c1noc(-c2ccc(O)cc2)n1,14.1µM*,64.5*,-27.6%,u,52.3*,3.8%
O=C(O)C1CCC(c2ccc(-c3ccccc3)cc2)CC1 (stereo not drawn),1.4%,116.4*,1.6%,6.3%,73.0*,5.8%
O=C(NNc1ccccc1)Nc1ccccc1F,-16.0%,87.1*,-5.1%,-26.7%,20.4*,11.7%
Cc1ccc2c(Sc3ccccc3)c(C(=O)NCc3ccccc3F)[nH]c2c1,x,x,-1.7%,x,x,x
O=C(/C=C/c1ccccc1)c1ccc2c(c1)OCCCCO2,u,41.4*,-14.7%,u,42.8*,-5.6%
C=CCNc1nc(-c2c(C)nc3sccn23)cs1,0.0%,50.0*,-2.1%,-8.6%,24.8*,u
CCCCSc1ccc2nc(-c3ccc(C#N)cc3)cn2c1,-3.0%,58.1,-4.6%,6.9%,58.0*,-17.7%
O=C(COc1ccc2ccccc2c1)NC1CC1,-0.8%,70.0*,3.9%,-18.0%,43.1*,-0.1%
Cc1ccc(S(=O)(=O)Nc2ccc3nc(-c4cccc(Cl)c4)oc3c2)cc1,x,x,5.9%,x,x,x
N=C(N)SCc1nc2ccccc2c(=O)n1-c1ccccc1,-15.4%,67.9*,-9.8%,0.3%,44.7*,-20.2%
CCCOC(=O)Nc1cc(OC)ccc1[N+](=O)[O-],1.2%,22.7,-8.9%,-4.3%,24.6*,-4.4%
COc1cc(NS(=O)(=O)c2cccc([N+](=O)[O-])c2)c2ncccc2c1,x,-4.0,x,x,9.4,15.8µM*
Cc1ccc(N(CC(=O)Nc2cccc(Cl)c2C)S(=O)(=O)c2c(C)noc2C)cc1,x,x,0.0%,x,x,x
O=C(COc1ccccc1Cl)NC(=S)Nc1ccc(CN2CCOCC2)cc1,2.8%,-1.6,-11.5%,6.1%,-3.2,-0.7%
O=C(c1ccco1)n1nc(-c2ccccc2)nc1NCc1ccco1,4.1%,14.3,-4.9%,-7.5%,7.1,-2.2%
C[C@H](NC(=O)c1ccccc1Cl)C(=O)OCC(=O)N1CC2(C)CC1CC(C)(C)C2 (stereo partly drawn),-3.5%,8.2,5.9%,16.7%,12.1*,-2.7%
O=C(Nc1ccc(NC(=O)c2ccncc2)cc1)c1ccncc1,-0.6%,-7.9,x,x,-4.4,1.3%
CN1C(=O)c2ccccc2Sc2ccc(NC(=O)N3CCN(c4cccc(Cl)c4)CC3)cc21,x,x,0.7%,x,x,x
CC(=O)c1ccc(NC(=O)CCc2nnc3ccc(N4CCCC4)nn23)cc1,-8.3%,50.2*,2.9%,5.8%,31.5*,x

# Source: PubChem
